The panel holds about 83,000 compounds, 20% with a hit somewhere; the sample as a whole holds those more often.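 Assay: single dose, 48 h. Readout: percent growth (0 = no net growth; negative = cell death). Active: <10.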 Calls of active or inactive are those of the source.
What was measured:
Assay in all cases: NCI-60 one-dose screen, 48 h (100 = growth as untreated, 0 = no growth, -100 = all killed)
Settings in all cases: 10 µM unless noted
[1] = system: NCI-H23 lung
[2] = system: NCI-H226 lung
[3] = system: NCI-H322M lung
[4] = system: HOP-62 NSCLC
[5] = system: NCI-H460 lung
[6] = system: HOP-92 NSCLC
[7] = system: NCI-H522 lung
[8] = system: A549/ATCC NSCLC
[9] = system: 786-0 renal
[10] = system: COLO 205 colon

Measured: growth

CCOC(=O)c1nn(CC(O)c2ccccc2)c(NC(=O)Nc2cccc(F)c2)c1C (stereo not given)
inactive: [1] 108% | [2] 84.8% | [3] 98.9% | [4] 104% | [5] 96.3% | [6] 99.8% | [7] 84.7% | [8] 87.9% | [9] 99.7% | [10] 106%

C#COc1cccc(Nc2ncnc3cc(NC(=O)[C@@H](C)Cl)ccc23)c1
active: [4] 7.46% [6.25 µM] | [5] 6.36% [6.25 µM] | [7] -34.7% [6.25 µM] | [8] 6.69% [6.25 µM] | [10] 3.72% [6.25 µM]
inactive: [1] 22.8% [6.25 µM] | [2] 41.4% [6.25 µM] | [3] 38.9% [6.25 µM] | [6] 57.5% [6.25 µM] | [9] 17% [6.25 µM]

Cn1c2c(c3ccc(Cl)c(Cl)c31)C(C#N)C(C)(C)NC2=O (stereo not given)
inactive: [1] 97.6% | [2] 59.4% | [3] 91.4% | [4] 90.7% | [5] 91% | [6] 72.8% | [7] 55.8% | [8] 89.5% | [9] 69.3% | [10] 92.2%

COc1ccc(C(=S)N2CCN(c3ccc(Cl)cc3)CC2)cc1
inactive: [1] 101% | [2] 96% | [3] 89.3% | [4] 97.8% | [5] 105% | [6] 89.9% | [7] 75.6% | [8] 84% | [9] 92.5% | [10] 103%

NC(=O)c1cnc(Nc2cccc(N)c2)nc1NCCCNC(=O)C1CCC1
inactive: [1] 79.8% | [2] 69.1% | [3] 86.6% | [4] 46.6% | [5] 69.8% | [6] 123% | [7] 64.5% | [8] 87.7% | [9] 76.8% | [10] 28.2%

Oc1c(CN2CCCC2)cc(CSCc2ccccc2)c2cccnc12
inactive: [1] 11.8% | [6] 14.5% | [7] 12.9% | [10] 51%
active: [2] -4.43% | [3] -0.478% | [4] 4.78% | [5] 2.01% | [8] 9.29% | [9] 6.65%

CCN(CC)CCN1C(=O)c2cccc3c(/C=C/CN4C(=O)c5cccc6cccc(c56)C4=O)ccc(c23)C1=O
inactive: [1] 98.1% | [2] 92.7% | [3] 97.4% | [4] 89.5% | [5] 98.7% | [6] 88.1% | [7] 97.9% | [8] 98.8% | [10] 80.7%
active: [9] -9.45%

CCN1C(=O)N(CC)C2Nn3c(s/c(=C\c4ccccc4Br)c3=O)=NC21 (stereo not given)
inactive: [1] 25.6% | [2] 57.5% | [3] 46.7% | [4] 37% | [6] 42.9% | [8] 12.7% | [9] 25.3% | [10] 14.4%
active: [5] 4.16% | [7] -12.8%

COCCn1cc(-c2csc(-c3c[nH]c4ccc(Br)cc34)n2)c2cccnc21
inactive: [1] 32.3% | [2] 58% | [3] 59.5% | [4] 45.4% | [5] 20.7% | [8] 23.1% | [10] 24.9%
active: [6] 2.14% | [7] -28.3% | [9] -4.75%

COC(=O)N1CC(Oc2ccccn2)C2CC1c1ccccc1O2 (stereo not given)
inactive: [1] 94% | [2] 104% | [3] 119% | [4] 100% | [5] 100% | [6] 90.3% | [7] 97.6% | [8] 98.6% | [9] 104% | [10] 102%

C=C(CNCCc1ccc(O)cc1)[C@@H]1CC[C@]2(CO)CC[C@]3(C)[C@H](CC[C@@H]4[C@@]5(C)CCC(=O)C(C)(C)[C@@H]5CC[C@]43C)[C@@H]12
inactive: [1] 65.7% | [2] 93.1% | [3] 63.2% | [4] 84.4% | [6] 35.1% | [7] 29.2% | [8] 26.7% | [9] 44.7%
active: [5] -48.8% | [10] -55.6%

C=C(C)[C@@H]1CC[C@]2(COC(C)=O)CC[C@]3(C)[C@H](CC[C@@H]4[C@@]5(C)CCCN(C(C)=O)C(C)(C)[C@@H]5CC[C@]43C)[C@@H]12
active: [5] 0.0182% | [9] 8.13% | [10] -76.5%
inactive: [1] 89.2% | [2] 45.2% | [3] 61.3% | [4] 82.6% | [6] 69.3% | [7] 59.6% | [8] 33.8%

COc1cccc(/C=C/C(=O)c2cccc(Nc3nc(Nc4ccccc4)nc(Nc4ccccc4)n3)c2)c1
inactive: [1] 82.2% | [2] 94.2% | [3] 86.6% | [4] 79.2% | [5] 91.9% | [6] 17.7% | [7] 85.6% | [8] 68.5% | [9] 89% | [10] 87.5%

CC/C(Cc1ccccc1)=C(\c1ccc(OCCCN(C)C)cc1)c1ccc(OC(=O)NCc2ccccc2)cc1
inactive: [1] 92.9% | [2] 86.4% | [3] 87.2% | [4] 85.7% | [6] 38.6% | [7] 95.5% | [8] 61.9% | [9] 62%
active: [5] 7.02% | [10] 4.67%

[2H]C([2H])([2H])Oc1ccc(F)cc1/C=C/C(=O)/C=C(/C=C/c1cc(F)ccc1OC([2H])([2H])[2H])OB(F)F
inactive: [1] 76.6% | [2] 109% | [3] 108% | [4] 97.8% | [5] 95.5% | [6] 99.7% | [7] 18.9% | [8] 90.8% | [9] 86.3% | [10] 57.6%

Oc1ccc(/C=C/c2ccc(O)cc2)cc1
active: [7] -0.122%
inactive: [1] 62.2% | [2] 90.8% | [3] 58.5% | [4] 71.4% | [5] 34.5% | [6] 73.2% | [8] 60.7% | [9] 24.3% | [10] 134%

Cn1cc(-c2ccc(-c3cn(C)c4ccc(Cl)cc34)[nH]2)c2cc(Cl)ccc21
active: [2] 6.47% | [4] 9.58% | [5] -60.2% | [6] -36% | [7] -33.8% | [8] -48.3% | [10] -91.5%
inactive: [1] 10.9% | [3] 41.4% | [9] 41%

N#CC1=C(N)Oc2ccc3ccccc3c2C1c1ccc([N+](=O)[O-])cc1 (stereo not given)
inactive: [1] 78.2% | [2] 87.4% | [3] 89.3% | [4] 81.8% | [5] 93.3% | [6] 121% | [7] 73.5% | [8] 93.7% | [9] 88.1% | [10] 102%

COc1ccc2cc(-c3ccnc4c(N=Nc5ccc(Cl)cc5)c(N)nn34)ccc2c1
inactive: [1] 108% | [2] 90.2% | [3] 102% | [4] 94.4% | [5] 100% | [6] 98.7% | [7] 95.6% | [8] 81.9% | [9] 106% | [10] 110%

CCn1cc(CNc2ccc(C(=O)Nc3cc4cc(OC)c(OC)cc4c(C)n3)cc2)cn1
inactive: [1] 43.3% | [2] 48.7% | [3] 103% | [4] 39.6% | [5] 86.7% | [6] 59.5% | [8] 48.1% | [9] 70.4% | [10] 42.1%
active: [7] 9.72%

Cn1ccc(=O)nc1
inactive: [1] 88.7% | [2] 104% | [3] 82.9% | [4] 102% | [5] 38.7% | [6] 104% | [7] 49% | [8] 83.2% | [9] 109% | [10] 102%

O=C(N/N=C/c1cc(Cl)ccc1O)c1ccccc1Nc1ccnc(C(F)(F)F)c1
inactive: [1] 37.9% | [3] 19.9% | [4] 30.4% | [6] 14% | [7] 50.9% | [8] 54.4% | [9] 27.2% | [10] 14.1%
active: [2] -1.12% | [5] 4.73%

CC1(C)CC[C@]23CC[C@]4(C)[C@H](CC[C@@H]5[C@@]6(C)C/C(=C/c7ccncc7)C(=O)C(C)(C)[C@@H]6CC[C@]54C)[C@H]2[C@H]1OC3
inactive: [1] 91.8% | [2] 90.9% | [3] 90.9% | [4] 91% | [5] 75.8% | [6] 72.4% | [7] 76.4% | [8] 76.5% | [9] 88.5% | [10] 68.5%

C[C@H](CCCC(=O)NCC#CCN1CCN(C)CC1)[C@H]1CC[C@H]2[C@@H]3CC[C@@H]4CC(=O)CC[C@]4(C)[C@H]3CC[C@]12C
inactive: [1] 87.7% | [2] 103% | [3] 97.7% | [4] 96.2% | [5] 96% | [6] 73.7% | [7] 102% | [8] 95.7% | [9] 97% | [10] 95.1%

CCN1C(=O)N(CC)C2C1N=C(SCc1ccc(Cl)cc1)N2/N=C/C=C/c1ccccc1OC (stereo not given)
inactive: [1] 78.2% | [2] 75% | [3] 97.1% | [4] 70% | [5] 85.6% | [6] 50.6% | [7] 34.1% | [8] 53.7% | [9] 86.2% | [10] 59.7%

Cc1nn(-c2ccccc2)c(N)c1N=C1NC(=O)/C(=C/c2ccc(Br)cc2)S1
inactive: [1] 75.8% | [2] 78.4% | [3] 83.5% | [4] 59.6% | [5] 93.1% | [6] 65.6% | [7] 85.4% | [8] 74.3% | [9] 94.6% | [10] 101%

Source: PubChem BioAssay (NCI)
